For seven compounds, outcome and AC50 results are on record in PubChem BioAssay (EPA / NIEHS).

A short description of assay [1]: ATG_CMV_CIS: Attagene CIS-FACTORIAL HepG2 Assay for human CMV (Internal Marker) (AID 2282928).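 Further: endpoint acts as a background internal control marker rather than a target.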 The note with it: HepG2 CMV promoter reporter, transcription factor profiling; actives raise or lower the signal. In short, it runs like this: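 After transient transfection of HepG2 with reporter transcription units driven by cis-regulatory promoters, cells receive test chemical for 24 h. Labeled reporter amplicons, digested with HpaI, are sized and quantified by capillary electrophoresis against DMSO.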

Assay [2] can be described thus: ATG_ISRE_CIS: Attagene CIS-FACTORIAL HepG2 Assay for human Interferon Regulatory Factor 1 (IRF1) binding to an Interferon-Stimulated Response Element (ISRE) (AID 2282948). The following applies: HepG2 ISRE cis-reporter (Attagene), mRNA transcription readout; actives raise or lower the signal. An outline of the steps: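 Cell-based cis-reporter assay; HepG2; 24 h exposure; reporter mRNA by RT-PCR plus capillary electrophoresis fluorescence; activity in either direction scored relative to DMSO.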

Assay [3] in a line: ATG_M_32_CIS: Attagene CIS-FACTORIAL HepG2 Assay for M32 Transcription Factor (Internal Marker) (AID 2282949).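 Further: background control marker of the multiplexed CIS panel rather than a real target.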 The note with it: HepG2 Attagene cis-factorial M32 reporter, mRNA; actives raise or lower the signal. An outline of the steps: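 Internal background marker read-out: RT-PCR/capillary electrophoresis fluorescence of reporter transcripts from transiently transfected HepG2 cells after 24 h chemical exposure. Activity fitted bidirectionally relative to DMSO negative control.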

Assay [4] addresses Hepatocyte nuclear factor 6 (Homo sapiens) (UniProt Q9UBC0). Description: ATG_HNF6_CIS: Attagene CIS-FACTORIAL HepG2 Assay for human Hepatocyte Nuclear Factor 6 (HNF6) (AID 2282952). The following applies: HepG2 Attagene cis-factorial HNF6 reporter transcription; actives raise or lower the signal. An outline of the steps: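 Cells are HepG2 carrying transiently transfected cis-promoter reporter units. Treatment lasts 24 h, after which reporter transcripts are reverse-transcribed, amplified, FAM-labelled and sized by capillary electrophoresis. DMSO serves as baseline.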

Assay [5] concerns the target Heat shock factor protein 1 (Homo sapiens) (UniProt Q00613). Nature of the assay: ATG_HSE_CIS: Attagene CIS-FACTORIAL HepG2 Assay for human Heat Shock Transcription Factor 1 (HSE) (AID 2282953). The following applies: HepG2 HSE cis-reporter, Attagene RNA transcription; actives raise or lower the signal. In short, it runs like this: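 HepG2, transient MRTU transfection, cis-promoter reporters (endogenous TF activity). 24 h compound. RNA → oligo(dT) RT → PCR → 6-FAM primer extension → HpaI cut → CE. Bidirectional fit vs DMSO.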

Assay [6] can be described thus: ATG_RORE_CIS: Attagene CIS-FACTORIAL HepG2 Assay for human RAR-related Orphan Receptor Element (RORE) (AID 2282959). The note with it: HepG2 Attagene cis-factorial RORE reporter, mRNA; actives raise or lower the signal. An outline of the steps: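 HepG2 cells carrying transiently transfected cis-regulated reporter units; RORE-driven reporter mRNA quantified 24 h post-dosing by RT-PCR, 6-FAM primer extension, HpaI digestion and capillary electrophoresis. Bidirectional fit versus DMSO.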

Assay [7] has as its target Signal transducer and activator of transcription 3 (Homo sapiens) (UniProt P40763). Description: ATG_STAT3_CIS: Attagene CIS-FACTORIAL HepG2 Assay for human Signal Transducer and Activator of Transcription 3 (STAT3) (AID 2282963). The note with it: HepG2, Attagene cis-factorial STAT3 reporter transcription; actives raise or lower the signal. In short, it runs like this:
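Values derive from bidirectional fits relative to DMSO of reporter mRNA levels, measured by RT-PCR with capillary electrophoresis, in HepG2 cells carrying transiently transfected cis-regulated reporter units and exposed 24 h.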

Assay [8] is described as follows: ATG_TA_CIS: Attagene CIS-FACTORIAL HepG2 Assay for human TA Basal Promoter (AID 2282964). The following applies: HepG2 Attagene CIS-factorial TA basal promoter reporter; actives raise or lower the signal. In short, it runs like this: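 Read-out: fluorescent reporter-transcript fragments resolved by capillary electrophoresis after RT-PCR and HpaI digestion. Source: HepG2 cells carrying transiently transfected multi-reporter cis constructs, treated 24 h. Endpoint fitted bidirectionally relative to DMSO.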

The nature of assay [9]: ATG_TCF_b_cat_CIS: Attagene CIS-FACTORIAL HepG2 Assay for human T-Cell-Factor with beta-catenin (TCF/b-cat) (AID 2282965). The following applies: HepG2 TCF/beta-catenin cis-reporter transcription, actives raise or lower the signal. In short, it runs like this:
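Cells of the HepG2 line carry transiently transfected reporter units whose promoters respond to endogenous factors. Twenty-four hours post-dosing, reporter mRNA induction is measured by fluorescent RT-PCR and capillary electrophoresis, with DMSO as baseline.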

A short description of assay [10]: ATG_TAL_CIS: Attagene CIS-FACTORIAL HepG2 Assay for human TAL Basal Promoter (AID 2282966).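 Further: background control endpoint measuring basal TAL promoter reporter mRNA not a specific factor.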 The note with it: HepG2 Attagene cis-factorial TAL promoter reporter; actives raise or lower the signal. An outline of the steps:
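Steps: transfect HepG2 with multiple reporter transcription units; dose 24 h; isolate RNA, reverse-transcribe, PCR-amplify, label with 6-FAM, digest with HpaI; resolve by capillary electrophoresis. Bidirectional fitting against DMSO baseline.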

A short description of assay [11]: ATG_TGFb_CIS: Attagene CIS-FACTORIAL HepG2 Assay for human Transforming Growth Factor (TGF) (AID 2282967). The note with it: HepG2 Attagene CIS TGFb reporter, mRNA transcription; actives raise or lower the signal. An outline of the steps:
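Transient MRTU transfection of HepG2 (FuGene 6). Dose 24 h. TriZol RNA, oligo(dT) RT, PCR, 6-FAM primer extension, HpaI cut, CE. Bidirectional fit, DMSO = baseline.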

Assay [12] in a line: ATG_VDRE_CIS: Attagene CIS-FACTORIAL HepG2 Assay for human Vitamin D Receptor Element (VDRE) (AID 2282968). The following applies: HepG2 VDRE cis-reporter transcription, actives raise or lower the signal. An outline of the steps:
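Cell-based multiplexed reporter format in human liver HepG2 cells, 24 h post-dose. Fluorescence from capillary electrophoresis of reporter cDNA gives the signal, with DMSO as negative control and baseline.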

For assay [13], the target named is X-box-binding protein 1 (Homo sapiens) (UniProt P17861). Description: ATG_Xbp1_CIS: Attagene CIS-FACTORIAL HepG2 Assay for human X-box Binding Protein 1 (XBP1) (AID 2282972). The following applies: HepG2 XBP1 cis-element reporter, Attagene multiplex; actives raise or lower the signal. An outline of the steps:
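Fluorescence-labelled cDNA fragments from reporter transcripts, separated by capillary electrophoresis, give the signal. Source: HepG2 cells transfected with promoter-driven reporter units, harvested 24 h post-dose. DMSO served as reference for bidirectional curve fitting.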

The target of assay [14] is Transcriptional activator Myb (Homo sapiens) (UniProt P10242). Description: ATG_Myb_CIS: Attagene CIS-FACTORIAL HepG2 Assay for human Myeloblastosis (Myb) Proto-Oncogene Transcription Factor (AID 2282986). The note with it: HepG2 Attagene CIS-FACTORIAL Myb reporter transcription; actives raise or lower the signal. An outline of the steps:
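Transiently transfected HepG2 cells carrying a multiplexed cis-promoter reporter set report endogenous Myb activity after 24 h compound exposure. Reporter mRNA is read by RT-PCR with capillary electrophoresis of fluorescent products, fitted bidirectionally against DMSO.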

For assay [15], the target named is Nuclear respiratory factor 1 (Homo sapiens) (UniProt Q16656). Description: ATG_NRF1_CIS: Attagene CIS-FACTORIAL HepG2 Assay for human Nuclear Respiratory Factor 1 (NRF1) Orphan Gene (AID 2282987). The following applies: HepG2 NRF1 cis-element reporter, Attagene multiplex; actives raise or lower the signal. An outline of the steps:
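HepG2 cells transiently transfected with multiple cis-regulated reporter units, exposed 24 h. Reporter mRNAs measured by RT-PCR, fluorescent labelling, HpaI digestion and capillary electrophoresis; bidirectional fitting against DMSO.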

The target in assay [16] is Myc proto-oncogene protein (Homo sapiens) (UniProt P01106). Nature of the assay: ATG_Myc_CIS: Attagene CIS-FACTORIAL HepG2 Assay for human Myelocytomatosis (Myc) Proto-Oncogene Transcription Factor (AID 2282990). The note with it: HepG2, Attagene cis-reporter transcription factor activity; actives raise or lower the signal. In short, it runs like this: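 Fluorescence intensity of reporter-specific cDNA fragments, separated by capillary electrophoresis, gives the signal. Transfected HepG2 cells carrying cis-promoter reporter constructs are incubated with compound for 24 h; DMSO serves as baseline.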
Chain of Myc proto-oncogene protein (Homo sapiens) (P01106 whole entry, looked up, the tested form may be a part): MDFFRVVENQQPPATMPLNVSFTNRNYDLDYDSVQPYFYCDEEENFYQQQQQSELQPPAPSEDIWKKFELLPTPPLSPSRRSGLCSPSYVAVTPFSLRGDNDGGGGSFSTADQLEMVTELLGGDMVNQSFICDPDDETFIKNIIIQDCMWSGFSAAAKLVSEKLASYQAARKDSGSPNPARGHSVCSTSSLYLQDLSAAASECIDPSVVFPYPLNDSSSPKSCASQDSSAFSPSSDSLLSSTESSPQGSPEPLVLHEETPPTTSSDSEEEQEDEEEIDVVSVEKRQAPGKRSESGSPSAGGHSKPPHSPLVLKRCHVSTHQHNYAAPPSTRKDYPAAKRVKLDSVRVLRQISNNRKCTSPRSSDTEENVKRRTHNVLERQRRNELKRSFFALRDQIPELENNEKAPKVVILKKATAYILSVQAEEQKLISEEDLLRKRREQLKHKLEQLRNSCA

A short description of assay [17]: ATG_NRF2_ARE_CIS: Attagene CIS-FACTORIAL HepG2 Assay for human Nuclear Factor Erythroid 2 Related Factor 2 (NFR2) response to Antioxidant Response Elements (ARE) (AID 2282992). The note with it: HepG2 Attagene ARE/NRF2 reporter, transcription factor activity; actives raise or lower the signal. An outline of the steps:
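Multiplexed reporter mRNA profiling in HepG2 after a 24 h chemical exposure. Curves fitted in both directions relative to DMSO negative control.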

The nature of assay [18]: ATG_Oct_MLP_CIS: Attagene CIS-FACTORIAL HepG2 Assay for human Octamer-Binding Transcription Factor (Oct) (AID 2282993). The note with it: HepG2 Attagene cis-factorial Oct reporter, mRNA; actives raise or lower the signal. An outline of the steps:
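Transient MRTU transfection of HepG2 → 24 h compound treatment → RNA isolation, reverse transcription, PCR → 6-FAM primer extension, HpaI digest → capillary electrophoresis. Activity fitted both directions against DMSO.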

In assay [19] the target is Cellular tumor antigen p53 (Homo sapiens) (UniProt P04637). Description: ATG_p53_CIS: Attagene CIS-FACTORIAL HepG2 Assay for human p53 Transcription Factor (AID 2282994). The note with it: HepG2 p53 cis-element reporter, Attagene mRNA; actives raise or lower the signal. In short, it runs like this:
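Multiplexed reporter mRNA assay in human HepG2 liver cells; cis-regulated units report endogenous factor activity. Values come from bidirectional curve fitting against DMSO negative control after 24 h treatment.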

Assay [20] is described as follows: ATG_NF_kB_CIS: Attagene CIS-FACTORIAL HepG2 Assay for human Nuclear Factor Kappa B (NF-kB) (AID 2282991). The note with it: HepG2 Attagene cis-factorial NF-kB reporter mRNA; actives raise or lower the signal. An outline of the steps: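 HepG2 cells transfected with cis-promoter-driven reporter units, so endogenous transcription factor activity is measured. Reporter mRNA quantified 24 h after dosing by RT-PCR and capillary electrophoresis, with bidirectional fitting against DMSO.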

In general, AC50 refers to the concentration giving half of the maximal activity seen.

Structures are written as SMILES. The source made the active and inactive calls. How the source made its calls: active means hit-call score of the fitted dose curve at least 0.9, where 1 is the maximum; inactive means score below 0.9.

Chain of Nuclear respiratory factor 1 (Homo sapiens) (Q16656 whole entry, looked up): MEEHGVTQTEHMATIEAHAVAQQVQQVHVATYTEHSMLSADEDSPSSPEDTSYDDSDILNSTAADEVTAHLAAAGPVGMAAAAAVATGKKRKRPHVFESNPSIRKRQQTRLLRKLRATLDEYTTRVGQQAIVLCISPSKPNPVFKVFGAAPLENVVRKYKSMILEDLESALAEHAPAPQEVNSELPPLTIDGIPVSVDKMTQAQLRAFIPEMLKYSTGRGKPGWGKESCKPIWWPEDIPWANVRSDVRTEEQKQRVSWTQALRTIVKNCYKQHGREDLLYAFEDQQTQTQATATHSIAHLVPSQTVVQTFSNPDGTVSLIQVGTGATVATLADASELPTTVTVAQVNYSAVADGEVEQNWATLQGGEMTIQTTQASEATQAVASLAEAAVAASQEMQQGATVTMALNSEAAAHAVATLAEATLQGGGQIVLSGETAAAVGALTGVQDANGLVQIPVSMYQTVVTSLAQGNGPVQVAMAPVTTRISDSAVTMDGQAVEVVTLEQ
Chain of X-box-binding protein 1 (Homo sapiens) (P17861 whole entry, looked up, the tested form may be a part): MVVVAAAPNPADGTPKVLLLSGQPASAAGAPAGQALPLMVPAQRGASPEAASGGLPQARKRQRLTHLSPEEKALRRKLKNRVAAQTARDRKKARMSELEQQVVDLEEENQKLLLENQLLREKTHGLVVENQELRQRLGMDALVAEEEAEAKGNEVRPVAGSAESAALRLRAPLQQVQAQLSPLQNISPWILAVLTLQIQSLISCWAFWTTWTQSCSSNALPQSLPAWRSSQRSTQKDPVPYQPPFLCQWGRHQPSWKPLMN
Chain of Hepatocyte nuclear factor 6 (Homo sapiens) (Q9UBC0 whole entry, looked up): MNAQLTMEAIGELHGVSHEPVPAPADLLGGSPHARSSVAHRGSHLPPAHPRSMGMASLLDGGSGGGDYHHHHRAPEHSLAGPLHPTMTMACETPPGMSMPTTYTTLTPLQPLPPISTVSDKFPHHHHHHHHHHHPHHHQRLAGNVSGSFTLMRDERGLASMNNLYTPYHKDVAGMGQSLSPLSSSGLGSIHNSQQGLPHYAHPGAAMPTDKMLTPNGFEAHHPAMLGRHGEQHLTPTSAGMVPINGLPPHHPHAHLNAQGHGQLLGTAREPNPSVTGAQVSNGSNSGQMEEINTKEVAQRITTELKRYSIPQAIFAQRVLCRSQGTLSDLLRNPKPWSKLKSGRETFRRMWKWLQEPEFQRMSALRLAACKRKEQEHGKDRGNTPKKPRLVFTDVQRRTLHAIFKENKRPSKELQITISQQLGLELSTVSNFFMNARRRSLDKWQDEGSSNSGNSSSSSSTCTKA
Chain of Heat shock factor protein 1 (Homo sapiens) (Q00613 whole entry, looked up): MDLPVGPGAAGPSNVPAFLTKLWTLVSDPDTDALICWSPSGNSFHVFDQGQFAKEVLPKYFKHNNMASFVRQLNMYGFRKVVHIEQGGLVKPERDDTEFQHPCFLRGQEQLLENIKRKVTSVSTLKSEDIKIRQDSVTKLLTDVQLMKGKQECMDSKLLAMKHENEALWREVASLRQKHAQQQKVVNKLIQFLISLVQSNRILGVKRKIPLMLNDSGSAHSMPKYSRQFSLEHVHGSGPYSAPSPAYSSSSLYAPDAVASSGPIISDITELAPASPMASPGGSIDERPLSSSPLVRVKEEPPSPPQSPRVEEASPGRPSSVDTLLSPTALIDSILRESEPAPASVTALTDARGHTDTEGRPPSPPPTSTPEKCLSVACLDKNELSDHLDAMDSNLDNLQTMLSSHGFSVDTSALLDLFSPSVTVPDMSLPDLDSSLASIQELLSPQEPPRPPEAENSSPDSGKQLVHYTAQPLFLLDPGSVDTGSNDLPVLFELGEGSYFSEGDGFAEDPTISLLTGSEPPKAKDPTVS
Chain of Transcriptional activator Myb (Homo sapiens) (P10242 whole entry, looked up): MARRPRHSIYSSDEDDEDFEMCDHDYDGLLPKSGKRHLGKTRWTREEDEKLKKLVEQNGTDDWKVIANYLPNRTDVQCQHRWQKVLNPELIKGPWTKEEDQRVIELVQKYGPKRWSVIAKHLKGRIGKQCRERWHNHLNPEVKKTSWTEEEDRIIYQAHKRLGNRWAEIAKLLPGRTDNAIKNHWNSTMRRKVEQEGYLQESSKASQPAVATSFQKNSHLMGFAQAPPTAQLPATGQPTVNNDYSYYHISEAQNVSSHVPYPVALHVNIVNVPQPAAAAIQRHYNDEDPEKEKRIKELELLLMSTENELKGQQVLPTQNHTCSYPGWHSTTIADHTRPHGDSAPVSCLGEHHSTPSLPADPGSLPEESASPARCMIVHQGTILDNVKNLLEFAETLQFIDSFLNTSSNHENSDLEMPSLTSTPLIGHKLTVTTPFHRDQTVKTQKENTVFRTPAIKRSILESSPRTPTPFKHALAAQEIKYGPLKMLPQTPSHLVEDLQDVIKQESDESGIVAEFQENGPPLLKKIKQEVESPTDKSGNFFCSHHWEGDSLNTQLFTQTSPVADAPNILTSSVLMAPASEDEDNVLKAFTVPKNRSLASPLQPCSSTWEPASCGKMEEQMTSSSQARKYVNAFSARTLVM
Chain of Signal transducer and activator of transcription 3 (Homo sapiens) (P40763 whole entry, looked up): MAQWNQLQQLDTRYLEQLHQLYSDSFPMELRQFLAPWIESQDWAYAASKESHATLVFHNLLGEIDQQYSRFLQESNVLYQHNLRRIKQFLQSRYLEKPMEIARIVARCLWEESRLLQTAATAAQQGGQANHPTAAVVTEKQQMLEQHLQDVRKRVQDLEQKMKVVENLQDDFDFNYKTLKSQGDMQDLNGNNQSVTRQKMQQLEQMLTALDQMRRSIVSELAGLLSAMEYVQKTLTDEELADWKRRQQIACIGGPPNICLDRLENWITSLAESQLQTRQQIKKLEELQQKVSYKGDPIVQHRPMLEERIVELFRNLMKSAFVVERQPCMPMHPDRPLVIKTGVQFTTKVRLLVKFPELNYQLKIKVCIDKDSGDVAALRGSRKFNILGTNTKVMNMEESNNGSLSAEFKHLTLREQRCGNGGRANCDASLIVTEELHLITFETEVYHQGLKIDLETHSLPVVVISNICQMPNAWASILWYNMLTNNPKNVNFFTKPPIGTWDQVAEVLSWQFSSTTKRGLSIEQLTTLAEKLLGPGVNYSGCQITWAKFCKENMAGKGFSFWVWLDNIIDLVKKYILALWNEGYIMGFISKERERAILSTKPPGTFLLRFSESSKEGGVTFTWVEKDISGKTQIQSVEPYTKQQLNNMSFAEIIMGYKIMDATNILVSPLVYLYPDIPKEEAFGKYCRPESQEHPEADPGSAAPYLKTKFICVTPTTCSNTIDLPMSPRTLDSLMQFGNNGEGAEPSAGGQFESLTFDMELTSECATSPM
Chain of Cellular tumor antigen p53 (Homo sapiens) (P04637 whole entry, looked up): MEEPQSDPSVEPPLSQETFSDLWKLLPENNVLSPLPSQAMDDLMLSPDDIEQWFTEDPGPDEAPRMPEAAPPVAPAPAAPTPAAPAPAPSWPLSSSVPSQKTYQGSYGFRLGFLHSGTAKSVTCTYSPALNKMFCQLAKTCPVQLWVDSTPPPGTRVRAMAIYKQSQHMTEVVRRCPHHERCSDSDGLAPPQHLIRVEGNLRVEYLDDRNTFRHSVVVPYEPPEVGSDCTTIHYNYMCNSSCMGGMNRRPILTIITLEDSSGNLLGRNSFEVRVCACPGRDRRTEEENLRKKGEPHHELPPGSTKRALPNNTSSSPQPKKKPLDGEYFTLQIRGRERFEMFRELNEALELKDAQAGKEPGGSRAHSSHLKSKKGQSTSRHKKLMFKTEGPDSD

For the compound `CC(C)CCCCCCCOC(=O)c1ccccc1C(=O)OCCCCCCCC(C)C`, the result in [1], in [2], in assay [3], in assay [4], in assay [5] and in assay [6] was inactive. The call in assay [7], in assay [8], in [9], in assay [10], in assay [11] and in assay [12] was inactive. The outcome in assay [13], in [14], in assay [15], in [16], in assay [17] and in [18] was inactive. Besides, the outcome in [19] was inactive.

On to `CCCC=NO`, for which the result in assay [1], in assay [2], in assay [4], in assay [5], in assay [6] and in assay [7] was inactive. Further, the call in assay [8], in assay [9], in assay [10], in [11], in assay [12] and in assay [13] was inactive. In addition, the call in [14], in assay [15], in assay [16], in [17], in assay [18] and in assay [19] was inactive.

`C[C@]12CCC(=O)C(O)=C1CC[C@@H]1[C@@H]2CC[C@]2(C)C(=O)CC[C@@H]12`: the result in assay [1], in [2], in assay [4], in assay [5], in assay [6] and in assay [7] was inactive. The compound was classed as inactive in [8], in assay [9], in assay [10], in [11], in assay [12] and in assay [13]. The result in assay [14], in [15], in [16], in assay [20], in [18] and in assay [19] was inactive. For the same compound, the AC50 in assay [17] is 13.8 µM (active).

As to `CCc1cccc(C)c1N(C(=O)CCl)[C@@H](C)COC`, the result in assay [1], in assay [2], in assay [3], in assay [4], in [5] and in assay [7] was inactive. Also, the compound was called inactive in [9], in [10], in assay [11], in assay [13], in assay [14] and in [15]. The outcome in assay [16], in assay [20], in assay [18] and in assay [19] was inactive. Further, the AC50 in assay [12] was 2.13 µM (active); in [17] it was 7.39 µM (active).

For `O=C(NCNC(=O)NC1C(=O)NC(=O)N1CO)NC1C(=O)NC(=O)N1CO` (stereo not given), the outcome in [1], in [2], in assay [3], in assay [4], in assay [5] and in [6] was inactive. The call in assay [7], in assay [8], in assay [9], in assay [10], in assay [14] and in assay [15] was inactive. Besides, the outcome in assay [16], in assay [17] and in assay [19] was inactive. Further, the AC50 in assay [11] was 100 µM (active); in assay [13], 151 µM (active); in assay [18], 157 µM (active).

In the case of `CC(C)(O)C#N`, the compound was called inactive in assay [1], in assay [2], in [4], in assay [5], in assay [6] and in assay [9]. Also, the result in [10], in assay [11], in [12], in assay [13], in [14] and in assay [15] was inactive. Also, the result in assay [16], in assay [17], in [18] and in [19] was inactive.

For `[CH3][Sn]([Cl])([Cl])[Cl]`, the compound was classed as inactive in [1], in [3], in assay [4], in assay [5], in [6] and in assay [7]. The compound was classed as inactive in [9], in assay [10], in assay [11], in assay [12], in [13] and in [14]. For the same compound, the outcome in [15], in assay [16], in assay [18] and in [19] was inactive. The AC50 in assay [17] is 57.6 µM (active).
